This note sets out measurements from article PMC4336329 (PLoS ONE, 2015).

Hit rate of the full screen: of about 310,000 compounds, about 2,200 (0.71%) showed an effect of 50% or more. Effects have a minus sign here. The list comes from a sample in which strong results are over-represented; it also holds similar structures and randomly drawn compounds.

The target of the assay is human ether-à-go-go-related gene (hERG) potassium channel (human, UniProt Q12809). The assay can be described thus: primary screen, population patch clamp on CHO cells stably expressing hERG; higher = less effect of the substance.
Chain of human ether-à-go-go-related gene (hERG) potassium channel (Q12809 whole entry, looked up): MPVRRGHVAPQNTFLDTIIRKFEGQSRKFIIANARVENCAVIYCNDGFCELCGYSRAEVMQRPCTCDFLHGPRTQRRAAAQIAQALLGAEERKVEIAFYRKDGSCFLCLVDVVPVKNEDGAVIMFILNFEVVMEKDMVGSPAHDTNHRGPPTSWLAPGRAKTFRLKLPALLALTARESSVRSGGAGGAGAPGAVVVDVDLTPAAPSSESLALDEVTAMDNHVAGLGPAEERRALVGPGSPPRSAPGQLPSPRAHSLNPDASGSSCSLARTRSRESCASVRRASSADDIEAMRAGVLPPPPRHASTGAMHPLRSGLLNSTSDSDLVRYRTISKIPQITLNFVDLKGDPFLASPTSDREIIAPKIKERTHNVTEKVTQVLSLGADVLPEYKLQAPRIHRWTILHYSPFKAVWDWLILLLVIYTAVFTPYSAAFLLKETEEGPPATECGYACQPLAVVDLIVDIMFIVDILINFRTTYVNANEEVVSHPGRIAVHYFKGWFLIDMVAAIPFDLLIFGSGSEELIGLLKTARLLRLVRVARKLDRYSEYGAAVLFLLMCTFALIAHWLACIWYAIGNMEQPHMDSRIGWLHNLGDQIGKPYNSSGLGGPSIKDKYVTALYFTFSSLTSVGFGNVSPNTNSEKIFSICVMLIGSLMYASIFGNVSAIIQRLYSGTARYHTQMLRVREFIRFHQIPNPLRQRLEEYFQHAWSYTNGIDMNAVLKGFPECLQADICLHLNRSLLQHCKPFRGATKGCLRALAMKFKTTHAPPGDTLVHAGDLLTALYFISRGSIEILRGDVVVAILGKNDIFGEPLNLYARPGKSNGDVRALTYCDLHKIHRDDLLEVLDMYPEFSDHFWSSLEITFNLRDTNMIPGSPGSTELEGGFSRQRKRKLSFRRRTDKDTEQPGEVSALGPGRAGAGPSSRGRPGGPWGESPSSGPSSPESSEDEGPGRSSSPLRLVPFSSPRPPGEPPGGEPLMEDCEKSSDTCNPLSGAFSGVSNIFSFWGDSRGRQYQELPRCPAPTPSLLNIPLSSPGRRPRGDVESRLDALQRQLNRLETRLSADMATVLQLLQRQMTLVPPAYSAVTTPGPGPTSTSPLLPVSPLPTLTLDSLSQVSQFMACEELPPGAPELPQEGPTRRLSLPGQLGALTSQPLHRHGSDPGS
`Cc1cc(N2C3CCC2CC(O)(c2ccc(F)cc2)C3)nc(-c2ccccc2)n1` (stereo not shown): the “hERG current change (%, negative = inhibition) at 1uM” value amounted to 9%. For `CCOC(=O)c1[nH]c2ccc(F)cc2c1NC(=O)CN1CCc2cc(OC)c(OC)cc2C1` the value was 11.2%. For `Cc1cc(Br)c2nc3c(c(C(=O)O)c2c1)CCCCC3` the value was 7.18%; for `C=CCNC(=O)NS(=O)(=O)c1ccc(C)cc1`, 16.6%; for `Cc1nnc2ccc(-c3cccc(NC(=O)c4ccc(Br)o4)c3)nn12`, -52.2%.

Take `CC(=O)Nc1ccc(OS(=O)(=O)c2cc(Cl)ccc2C)cc1`: the “hERG current change (%, negative = inhibition) at 1uM” value is recorded as 13.6%. For `CCC(C)C(=O)N[C@@H](c1ccccc1)[C@@H](O)C(=O)O[C@H]1C[C@@]2(O)[C@@H](OC(=O)c3ccccc3)C3[C@](C)(C(=O)[C@H](OC(C)=O)C(=C1C)C2(C)C)[C@@H](O)C[C@H]1OC[C@@]31OC(C)=O` (stereo partly shown) the value was 7.34%; for `COc1ccc(CCNCC(O)COc2ccc(Cl)cc2)cc1OC.Cl` (stereo not shown), -56%; for `CC(=O)c1ccc(NS(=O)(=O)c2ccc3c(c2)N(C)CCO3)cc1`, 1.5%.

As to `COc1ccc(S(=O)(=O)N2CCCCC2)cc1NC(=O)c1ccc([N+](=O)[O-])o1`, the “hERG current change (%, negative = inhibition) at 1uM” value is 12.4%.

As for `COc1ccc(CN2CCC(CO)(CCOc3ccccc3)CC2)c(OC)c1C`, the “hERG current change (%, negative = inhibition) at 1uM” value is given as -81.6%. For `CCNC(=O)N(CCOC)CC1CCCN(C2Cc3ccccc3C2)C1` (stereo not shown) the value was 11.7%; for `O=[N+]([O-])c1cc(NS(=O)(=O)c2ccc(Cl)nc2)ccc1Cl`, -0.66%. In the case of `Cc1ccc(C(=O)C2CCN(CC(=O)NCc3ccc(F)cc3)CC2)cc1`, the “hERG current change (%, negative = inhibition) at 1uM” value turned out to be -17.5%. In the case of `Cc1ccc(OCCNS(=O)(=O)c2ccc(N3CCCC3=O)cc2)cc1`, the “hERG current change (%, negative = inhibition) at 1uM” value is recorded as 7.63%. As for `CCOC(=O)c1c(NC(=S)Nc2ccccc2)sc2c1CCCCC2`, the “hERG current change (%, negative = inhibition) at 1uM” value is 12.8%. Regarding `COc1ccc(/C=N\NC(=O)c2ccccc2F)cc1COc1ccc(F)cc1`, the “hERG current change (%, negative = inhibition) at 1uM” value was determined as 16.6%. For `CCCCN(C)CCN1C(=O)C2C(C(=O)Nc3ccc(OC)cc3)C3C=CC2(O3)C1C(=O)NC1CCCCC1` (stereo not shown) the value was 3.44%; for `Cc1cc(Cl)ccc1NC(=O)COC(=O)c1c(C)noc1C`, 7.79%. For the compound `CCOc1ccc(CC(=O)NNC(=S)NC2CCCCC2)cc1OCC`, the “hERG current change (%, negative = inhibition) at 1uM” value is 7.2%.

Take `CCN(CC)CCOC(=O)c1ccc(NC(=O)/C=C/c2cccs2)cc1.Cl`: the “hERG current change (%, negative = inhibition) at 1uM” value is -53.5%. For `COc1ccc(NC(=O)CSc2nnc(-c3ccoc3C)n2CCc2ccccc2)cc1` the value was 1.36%; for `Cc1ccc(CC(=O)NC2CCN(Cc3ccccc3)CC2)cc1`, 7.9%. For `Cn1c(SCC(=O)NCC2CCCO2)ncc(C(=O)Nc2ccc(F)cc2)c1=O` (stereo not shown) the value was 5.38%. Take `COc1cc(OC)cc(C(=O)N2CCC(C(=O)Nc3ccc4c(c3)OCCO4)CC2)c1`: the “hERG current change (%, negative = inhibition) at 1uM” value is 12.5%. As for `C=CCc1cc(Cl)ccc1OCCCn1ccnc1.O=C(O)C(=O)O`, the “hERG current change (%, negative = inhibition) at 1uM” value is 7.27%. For `CC(=O)c1cccc(OCC(O)CN2CC=C(c3ccccc3)CC2)c1.O=C(O)C(=O)O` (stereo not shown) the value was -50%; for `COc1ccc(OCC(O)CN(C2CCCCC2)C2CCCCC2)cc1.Cl` (stereo not shown), -37.9%; for `Cc1ccc(C(=O)NCCCn2ccnc2)cc1[N+](=O)[O-]`, 11.9%.

Turning to `Cc1ccc(CSc2ccc(-c3ccc4c(c3)OCO4)nn2)cc1`, the “hERG current change (%, negative = inhibition) at 1uM” value is 12.7%. For `Cc1ccc(-n2cccn2)c(CN2CCCC(CNC(=O)c3ccc(F)cc3)C2)c1` (stereo not shown) the value was -78.9%; for `CC(Nc1nc(N2CCCC2)nc2ccccc12)c1ccccc1` (stereo not shown), -84.6%; for `Cc1ccccc1C(=O)NNC(=S)Nc1cccc(C(F)(F)F)c1`, 13.2%. For `CCOC(=O)C1(Cc2ccccc2)CCN(Cc2cccn2-c2cccnc2)CC1` the value was 1.67%; for `O=C(NC1CCCCC1)N1CCC(c2nc3ccc(Cl)cc3[nH]2)CC1`, 6.29%. For `CC1CC(C)CN(CCCCOc2ccc([N+](=O)[O-])cc2)C1.O=C(O)C(=O)O` (stereo not shown) the value was -80.3%.

For the compound `Cc1ccc(C[n+]2c(-c3ccc(C)cc3)cc(-c3ccc(C)cc3)cc2-c2ccc(C)cc2)cc1.[O-][Cl+3]([O-])([O-])[O-]`, the “hERG current change (%, negative = inhibition) at 1uM” value is on record as -61.7%. For `COc1cc(C(=O)Nc2cccc(-c3nc4cc(C)ccc4o3)c2)cc(OC)c1OC` the value was 10.6%. In the case of `CC(=O)n1nc(-c2ccccc2)nc1NCc1cccs1`, the “hERG current change (%, negative = inhibition) at 1uM” value is reported as 7.45%. For `Cc1ccc(-n2ncc3c2CCCC3NC(=O)c2ccoc2)cc1C` (stereo not shown) the value was -78.5%; for `CC1CCN(CC(O)COc2ccc(F)cc2)CC1` (stereo not shown), -13.3%. For `O=C(NCCc1ccccc1F)/C(=C/c1cccnc1)NC(=O)c1ccccc1` the value was -3.24%; for `N#Cc1ccc(CN2CCN(C(=O)c3ccc(S(=O)(=O)N4CCCCCC4)cc3)CC2)cc1`, -5.24%; for `CCC1CCCCN1CCCNC(=O)c1cn(C)c2ccc(S(=O)(=O)N(C)C3CCCCC3)cc2c1=O` (stereo not shown), -2.04%.

In the case of `COc1ccc(N2CC(C(=O)N3CCC4(CC3)CC(=O)c3ccccc3O4)CC2=O)cc1` (stereo not shown), the “hERG current change (%, negative = inhibition) at 1uM” value is reported as -34.8%.

Consider `O=C(N/C(=C/c1ccccc1)C(=O)N1CCCCC1)c1ccc(Br)o1`, for which the “hERG current change (%, negative = inhibition) at 1uM” value was -0.572%. For `CCOC(=O)C1(CCc2ccccc2)CCN(Cc2cccc3cnccc23)CC1` the value was -4.67%; for `Cl.c1ccc(CNc2c3c(nc4ccccc24)CCC3)cc1`, -75.8%; for `Cc1cc(=O)[nH]c(SCC(=O)c2ccc(C)c(C)c2)n1`, 18.1%. Regarding `CCOC(=O)COc1ccc(S(=O)(=O)NCc2ccncc2)cc1`, the “hERG current change (%, negative = inhibition) at 1uM” value is listed as 8.78%.

For `CCN1CCN(c2cc(C)c3cc(NC(=S)N(CC)CC)ccc3n2)CC1`, the “hERG current change (%, negative = inhibition) at 1uM” value is reported as -8.83%.

`CCN1CCCC1CN(Cc1cc2ccc(C)cc2[nH]c1=O)C(=S)Nc1ccc(OC)cc1` (stereo not shown): the “hERG current change (%, negative = inhibition) at 1uM” value was 21.4%.

On to `CN(CC#CCC(c1ccccc1)c1ccccc1)C(C)(C)C.Cl`, for which the “hERG current change (%, negative = inhibition) at 1uM” value was -56.4%.

For `CCOc1ccc(C2c3c(oc4cc(C)c(C)cc4c3=O)C(=O)N2CCCN(C)C)cc1OC` (stereo not shown), the “hERG current change (%, negative = inhibition) at 1uM” value was 4.1%.

For the compound `CCn1c(SCC(=O)c2c(N)n(C)c(=O)n(C)c2=O)nnc1-c1ccccc1`, the “hERG current change (%, negative = inhibition) at 1uM” value worked out at 14.2%. For `CSC(=NC#N)N1CCN(c2ccc(Cl)cc2)CC1` the value was -6.45%; for `COc1nc(Nc2ccc([N+](=O)[O-])cc2)nc(NC2CCCCC2)n1`, 11.2%. For `CC(=O)c1ccccc1NC(=O)COC(=O)c1ccc2c(c1)nc(C)n2-c1ccccc1` the value was 20.6%; for `CCCn1c(=N)n(CCOc2ccc(OC)cc2)c2ccccc21`, -22%. For `Cn1c(SCC(=O)NC2CC2)nnc1-c1ccccc1` the value was 6.86%; for `CCCCCC(=O)Nc1cccc(-c2nc3ncccc3o2)c1`, 0.93%; for `CCn1c(C)[n+](CCOCC[n+]2c(C)n(CC)c3cc(Cl)c(Cl)cc32)c2cc(Cl)c(Cl)cc21.[I-]`, 8.45%. Regarding `C=CCON/C(CCC)=C1\C(=O)CC(C)(C)CC1=NC`, the “hERG current change (%, negative = inhibition) at 1uM” value is recorded as 18.6%. For `COC(=O)c1sccc1-n1cccc1C(=O)C(=O)N1CCOCC1` the value was -87.6%; for `O=C(CCN1CCN(c2ccccc2F)CC1)Nc1ccccc1Cl`, 7.43%.

With `Cc1nc(N2CCN(C(=O)CCC(=O)O)CC2)c2c(C)c(C)sc2n1`, the “hERG current change (%, negative = inhibition) at 1uM” value was -4.32%. For `CCn1c(/C=C/N(C(C)=O)c2ccccc2)[n+](CCCS(=O)(=O)[O-])c2cc(Cl)c(Cl)cc21` the value was 10.6%; for `CC1CCN(CCCn2c(=S)[nH]c3ccccc3c2=O)CC1`, -13.5%; for `Cc1cc(Cl)ccc1OCC(O)CN1C(C)CCCC1C.Cl` (stereo not shown), -46.3%. For `CCCCOc1ccc(C2=CSC3=NCCN23)cc1[N+](=O)[O-]` the value was -52.1%; for `O=C(CN(c1ccc([N+](=O)[O-])cc1)S(=O)(=O)c1ccccc1)N1CCCCC1`, -0.85%. Take `Cc1ccc(OCC(O)CN2CCN(c3ccc(C)cc3)CC2)cc1` (stereo not shown): the “hERG current change (%, negative = inhibition) at 1uM” value amounted to -3.83%. For `COc1ccc(NC(=O)CSc2nc3c(sc4ccccc43)c(=O)n2CCCN2CCCC2)cc1` the value was -1.35%; for `COc1ccc(C2c3ccc4ccccc4c3Oc3ncn(CCCO)c(=N)c32)cc1` (stereo not shown), -40.6%. For `COc1ccc(C(=O)C2CCCN(Cc3cc(Cl)ccc3O)C2)c(OC)c1` (stereo not shown) the value was 12.6%. For `Cc1ccc2c(CN3CCN(CCO)CC3)cc(=O)oc2c1` the value was -52.1%; for `C/C(=N\NC(=O)c1ccccc1)c1ccc(-n2ccnc2)cc1`, 8.54%; for `CCC(=O)N(Cc1ccc(C)cc1)Cc1cc2cc3c(cc2[nH]c1=O)OCO3`, 0.914%.

As for `CC(=O)OC(C(=O)NC1CCCCC1)c1ccccc1` (stereo not shown), the “hERG current change (%, negative = inhibition) at 1uM” value worked out at 9.71%. Regarding `COc1ccc(CC(=O)Nc2ccc(-c3noc(-c4ccccc4OC)n3)cc2)cc1`, the “hERG current change (%, negative = inhibition) at 1uM” value is listed as -11.7%. For `Cc1ccc(-n2nc(C(=O)O)cc2-c2ccc(Cl)cc2)cc1` the value was 8.61%; for `Cc1ccc(NCc2nnc(SCc3ccc(C#N)cc3)n2Cc2ccco2)c(C)c1`, -54.9%; for `COc1ccccc1CNC(=O)CN1CCC(n2cnc3cc(F)ccc32)CC1`, -59.1%. For the compound `COc1ccc(C(=O)N2CCN(C3CCCCC3)CC2)c(OC)c1`, the “hERG current change (%, negative = inhibition) at 1uM” value is -75%. In the case of `CCOC(=O)C(=CNNc1c(C)csc1C(=O)OC)C(=O)OCC`, the “hERG current change (%, negative = inhibition) at 1uM” value stood at 16.7%.
